From PubChem
This is a sample that favours compounds with a hit; in the whole collection about 3.5% have one here.
MITF primary: MITF inhibitors, primary screen, biochemical, AlphaScreen, human | hit rate 0.91% among 650,000 | inhibition, % at 2.6 µM | AlphaScreen MITF homodimerization, bead proximity signal | Microphthalmia-associated transcription factor (Homo sapiens), O75030; in the data active means inhibition above about 50%;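 further: 0% = vehicle wells with protein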
FBW7 activator: FBW7 E3 ligase activators, primary screen, biochemical, AlphaScreen, human | AlphaScreen FBW7–phospho-cyclin E peptide binding, activator screen | hit rate 0.13% among 650,000 | normalized activity (activation), % at 26.1 µM | F-box/WD repeat-containing protein 7 (Homo sapiens), Q969H0; in the data active means normalized activity above about 1.9%;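 further: purified mutant Fbw7 with reduced substrate affinity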
TEAD-YAP block: TEAD-YAP interaction inhibition, primary screen, TEAD-YAP interaction inhibitor project, luminescence, HEK-TIYL cells; hit rate 1.4% among 640,000; inhibition, % at 9.12 µM; AID 1259422, 2018; TEAD-Gal4/YAP UAS-luciferase luminescence; in the data active means inhibition above about 32%;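 further: 0% = median of test compound wells and 100% = reference inhibitor wells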
GPR151 ag: activators of human GPR151, primary screen, cell-based, PathHunter beta-arrestin, luminescence; G-protein coupled receptor 151 (Homo sapiens), Q8TDV0; PathHunter beta-arrestin GPR151 cells; activation, % at 11.2 µM; hit rate 1% among 650,000; AID 1508602, 2020; in the data active means activation above about 4.9%;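 further: 0% = median of compound wells and 100% = cells with positive control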
GPR151 conf act: GPR151 activators, triplicate retest, confirmation, cell-based, PathHunter beta-arrestin, luminescence; shares compounds with GPR151 ag; GPR151 PathHunter beta-arrestin cells, 90 min; % of EA-reagent control over plate median; activation, % at 11.2 µM; 6,700 tested, under 10 active;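 active means mean percent activation across replicates above the confirmation screen cutoff of 4.91%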
GPR119 ag: GPR119 activators in beta-arrestin cells, counter-screen for GPR151 activator project, cell-based, PathHunter beta-arrestin, luminescence, triplicate | shares compounds with GPR151 ag | 90 min; 0 = compound-well median, 100 = enzyme-acceptor control | activation, % at 11.2 µM | hit rate 0.3% among 6,700;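 active means mean percent activation in the counterscreen above 29.09%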;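 further: counterscreen on off-target GPR119 to flag nonselective hits from the GPR151 activator screen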
* hit, by the source's call; nt = no result shown.

SMILES	MITF primary	FBW7 activator	TEAD-YAP block	GPR151 ag	GPR151 conf act	GPR119 ag
CCN(CCO)c1cc(NC(C)C)c2c3c(onc13)-c1ccccc1C2=O	24	0	12	7.1*	1	13
COc1cccc(NC(=O)CSc2cn(CC(=O)N3CCC(C)CC3)c3ccccc23)c1	15	0	-1	5.1*	1	3
CCc1ccccc1N(CC(=O)Nc1ccccc1SC)S(C)(=O)=O	4	0	0	5.6*	0	-6
CC(C)c1ccc(OCC(=O)O/N=C(\N)c2cccc([N+](=O)[O-])c2)cc1	-11	0	-4	16*	0	-7
CC1(C)CC(=O)C2=C(C1)N(c1ccc(Cl)cc1)C(N)=C(C#N)C2c1ccc2c(c1)OCO2 (configuration not stated)	-7	0	-6	14*	0	-3
COc1ccc(/C=C(\NC(=O)c2ccc(C)cc2)C(=O)N2CCCC2)cc1OC	-4	1	-8	-1	nt	nt
CN(C)N1C(=O)/C(=C/c2cccc([N+](=O)[O-])c2)SC1=Nc1ccccc1	-1	0	17	1	nt	nt
O=C(Nc1ccc2oc(-c3ccc(Cl)cc3Cl)nc2c1)c1ccc([N+](=O)[O-])cc1	3	0	1	0	nt	nt
N#CC1=C(N)Oc2c(sc3ccccc23)C1c1ccccc1OC(=O)c1ccccc1Cl (configuration not stated)	5	0	-3	1	nt	nt
CCCOC(=O)c1cccc(NC(=O)COc2ccccc2OC)c1	-7	0	-6	1	nt	nt
Nc1nnnn1/N=C/c1ccc(-c2ccc(Br)cc2)o1	15	0	9	0	nt	nt
N#Cc1ccc(OCC(=O)OCc2ccc(Br)cc2)cc1	13	0	1	0	nt	nt
COC(=O)C1=NNC2C(=O)N(c3ccc(OC)cc3)C(=O)C12 (configuration not stated)	18	0	8	6.1*	0	8
COc1ccc(C(=O)CC2(O)C(=O)N(C(C)C)c3ccccc32)cc1 (configuration not stated)	-17	0	-4	12*	0	-9
COc1cccc(CN2CCc3nnc(CCNC(=O)C4CCCO4)n3CC2)c1 (configuration not stated)	-16	0	-9	6.3*	0	5
CN(C)c1ccc(NC(=O)CC2NCCNC2=O)cc1 (configuration not stated)	7	0	-5	5.0*	-1	1
Cc1cc(C(=O)/C=C/c2ccc(OCC(=O)O)cc2)c(C)s1	2	0	4	6.1*	0	-4
OC(COc1ccccc1)CN1CCN(Cc2ccc3c(c2)OCO3)CC1 (configuration not stated)	15	0	8	8.4*	-1	-8
COc1ccccc1-n1c(=S)sc2c(=O)n(-c3ccccc3)c(SCc3ccccc3F)nc21	9	0	1	-1	nt	nt
C=CCNC(=O)c1c(-c2ccccc2)nc2ccccn12	18	0	-10	-1	nt	nt
CC(C)c1c(-c2ccccc2)[n+](=O)c2c(n1[O-])CCCCC2	-6	0	0	5.2*	-1	3
COc1ccc(Br)cc1C(=O)Nc1cc(Cl)ccc1C(=O)O	-16	0	-10	8.4*	1	3
CCOC(=O)c1sc(N2C(=O)C(=O)/C(=C(/O)c3ccc(F)cc3)C2c2ccc(OC)cc2)nc1C (configuration not stated)	0	0	-4	1	nt	nt
O=C(CN1C(=O)/C(=C/c2ccccc2)Sc2ccccc21)NCc1ccc2c(c1)OCO2	-2	0	-1	9.0*	0	-1
O=C(NNC(=O)c1cc(Br)ccc1Cl)Nc1cccc([N+](=O)[O-])c1	8	0	13	-1	nt	nt
SMILES	MITF primary	FBW7 activator	TEAD-YAP block	GPR151 ag	GPR151 conf act	GPR119 ag
CCC(C)c1ccc(NC(=O)N2CCOCC2)cc1 (configuration not stated)	12	0	-57	5.4*	-1	-8
Cc1ccc(C2=NCCNC(C(F)(F)F)=C2)cc1	9	0	4	-1	nt	nt
O=C1N(C2Cc3ccccc3C2)C[C@@H]2C[C@@H](c3ccc4nsnc4c3)N3CCC[C@@]123	-5	1	-27	9.4*	1	-3
COCCNC(=O)Cn1c(-n2nc(C)cc2C)nc2c(c1=O)CCCC2	4	0	12	2	nt	nt
NCCCC[C@@H]1NC(=O)[C@H]2CN(Cc3cccc(Cl)c3)CCN2C1=O	2	0	4	2	nt	nt
Cc1ccc(NC(=O)C2C3C=CC4(O3)C2C(=O)N(CCC2=CCCCC2)C4C(=O)NC2CCCCC2)cc1Cl (configuration not stated)	-22	0	-1	5.8*	0	-8
Cc1ccc2c(c1)=NC(=O)/C(=C/c1[nH]c(=S)[nH]c1O)C=2	11	0	-2	0	nt	nt
O=C(NC(=S)Nc1ncccn1)c1cc2ccccc2oc1=O	2	0	-8	-1	nt	nt
N#Cc1cc2c(nc1SCc1ccc([N+](=O)[O-])cc1)CCCCC2	-1	0	2	6.1*	0	-9
COc1ccc(-c2nc3s/c(=C\c4cccc(OC)c4OC)c(=O)n3n2)cc1OC	-8	0	-3	0	nt	nt
CC(=O)c1ccc(OCC(O)COc2ccc(C(C)=O)cc2)cc1	-3	0	0	3	nt	nt
CCOc1ccccc1C(=O)Nc1ccc2c(c1)N(CCOC)CCC2	5	0	7	9.4*	1	-2
COc1ccc(OC)c(C(=O)c2oc3ccc(Cl)cc3c2N)c1	-5	0	50*	6.3*	-1	0
COc1ccc(Cl)cc1C(=O)NC1C2CC3CC(C2)CC1C3 (configuration not stated)	8	0	8	5.0*	1	1
CCn1c(-c2csc(C)c2)n[nH]c1=S	-5	0	-3	0	nt	nt
CCOc1ccc(Cl)cc1S(=O)(=O)NC(C)c1ccccc1 (configuration not stated)	-6	0	-9	5.1*	0	5
CCN1CCN(c2ncnc3c(-c4ccc(OC)cc4)nsc23)CC1	12	0	-55	-1	nt	nt
Cc1cc(Cl)ccc1NC(=O)CN(c1cccc(C)c1C)S(C)(=O)=O	-1	0	15	1	nt	nt
CCOC(=O)CCNC(=O)N1CCC(CC2CCCCO2)(C(=O)OCC)CC1 (configuration not stated)	-13	0	-10	1	nt	nt
CC(C)n1cnc2c(NCc3ccccc3)nc(-c3ccc(C(=O)N4CCN(C)CC4)cc3)nc21	11	0	-3	0	nt	nt
CCOc1ccc2[nH]c(=O)c(CN(CCOC)C(=O)Nc3ccc(SC)cc3)cc2c1	2	0	-36	-1	nt	nt
O=[N+]([O-])c1ccccc1/C=C/CN1CCN(CCOCCO)CC1	49	0	5	5.4*	0	5
COc1ccc2c(c1)CC(c1nc3ccc(-c4ccncc4)cc3c(=O)[nH]1)CO2 (configuration not stated)	21	1	2	0	nt	nt
